Screening data as filed in PubChem.
Beta cell apopt: blocks beta cell apoptosis; 0.8% of 300,000 active; protection from apoptosis, % (test concentration not listed); INS-1E cytokine-induced death, ATP luminescence, 48 h; percent of positive-control rescue, neutral wells zero;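 active = Every replicate reaches about 75%, or at least half do and their mean reaches it too, limit read from the data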;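 also: 0% = cytokine-treated negative control wells and 100% = positive control rescue; higher means more ATP so stronger rescue from cytokine killing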
MPTP inh: inhibitors of mitochondrial permeability transition pore. isolated mouse mitochondria, Ca2+ swelling absorbance, 30 min. inhibition, % at 10 µM. 1.4% of 360,000 active. AID 602449;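 active = inhibition of 50% or more, scaled per plate between neutral and stimulator controls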;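 also: 0% = DMSO wells given calcium and 100% = 1 mM EGTA wells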
GRIN3A LBD mod: modulators (binders) of human NR3A ligand-binding domain; Tm shift relative to glycine control, % at 25 µM; NR3A LBD differential scanning fluorimetry, Tm shift; 0% = protein alone, 100% = glycine-bound protein; 2.5% of 340,000 active;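 active = melting temperature shift of at least 10% of the positive control shift, at one fixed dose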
CSC inhib: blocks cancer stem cells | cancer stem cell-like cells viability, luminescence | 1.1% of 300,000 active | inhibition, % at 7.5 µM; in the data active = inhibition above about 75%; tested in HMLE shEcad cells
Gli-Sufu block: blocks Gli-Sufu signaling in a luciferase reporter; Sufu-KO-LIGHT fibroblasts, Gli luciferase reporter luminescence; inhibition, % at 5 µM; 0.74% of 340,000 active; AID 588413;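 active = inhibition above about 55%, limit read from the data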;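 also: 0% = DMSO-treated cells and 100% = wells with medium but no cells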
Mdm2-MdmX inh: human Mdm2/MdmX binding inhibition; 3% of 330,000 active; SaOS-2 split-luciferase Mdm2/MdmX complementation, luminescence; inhibition, % at 8 µM; O15151+Q00987;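 active = inhibition of at least 50% at 8 µM in the primary screen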
Target sequence (O15151 whole entry, looked up): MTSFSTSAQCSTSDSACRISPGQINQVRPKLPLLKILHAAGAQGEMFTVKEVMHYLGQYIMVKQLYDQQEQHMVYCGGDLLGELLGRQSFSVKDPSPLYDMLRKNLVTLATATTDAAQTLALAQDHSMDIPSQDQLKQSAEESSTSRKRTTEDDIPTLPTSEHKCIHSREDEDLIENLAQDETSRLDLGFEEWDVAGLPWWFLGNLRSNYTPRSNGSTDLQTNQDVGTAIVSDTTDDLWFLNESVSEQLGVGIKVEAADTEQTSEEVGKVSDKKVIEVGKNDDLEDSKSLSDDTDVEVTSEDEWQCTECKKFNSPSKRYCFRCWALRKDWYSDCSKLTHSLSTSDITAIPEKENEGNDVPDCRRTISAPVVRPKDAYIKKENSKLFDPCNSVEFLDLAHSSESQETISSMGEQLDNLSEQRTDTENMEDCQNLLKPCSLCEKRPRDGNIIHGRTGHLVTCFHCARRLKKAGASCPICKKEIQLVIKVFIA
Target sequence (Q00987 whole entry, looked up): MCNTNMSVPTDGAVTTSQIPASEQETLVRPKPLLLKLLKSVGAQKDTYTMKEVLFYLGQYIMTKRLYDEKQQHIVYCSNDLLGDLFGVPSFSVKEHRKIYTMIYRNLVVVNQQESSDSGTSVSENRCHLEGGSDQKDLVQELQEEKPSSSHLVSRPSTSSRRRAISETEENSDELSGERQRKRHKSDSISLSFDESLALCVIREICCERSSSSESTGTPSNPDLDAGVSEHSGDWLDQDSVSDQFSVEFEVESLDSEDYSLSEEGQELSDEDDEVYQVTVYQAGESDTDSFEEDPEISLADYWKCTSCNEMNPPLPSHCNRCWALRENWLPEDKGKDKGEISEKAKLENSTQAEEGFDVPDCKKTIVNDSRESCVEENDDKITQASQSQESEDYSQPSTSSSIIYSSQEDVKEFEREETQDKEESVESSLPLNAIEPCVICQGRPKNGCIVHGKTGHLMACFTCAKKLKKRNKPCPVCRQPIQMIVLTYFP
Gli antag conf: Gli-SUFU antagonism confirmation, single concentration. shares compounds with Gli-Sufu block. Sufu-KO-LIGHT cells, Gli luciferase reporter, luminescence. inhibition, % at 5 µM. 40% of 2,500 active. AID 602428;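 active = mean inhibition at 5 µM reaching about 45%, limit read from the data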;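 also: plate controls were DMSO-treated cells for no effect and wells lacking cells for full effect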
SufuKO cytotox: cytotoxicity counter-screen for Gli-SUFU antagonists; shares compounds with Gli-Sufu block; Sufu-KO-LIGHT cells cytotoxicity, ATP luminescence; cytotoxicity, % at 5 µM; 32% of 2,500 active; AID 651994;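 active = mean cytotoxicity at 5 µM above about 25%, limit read from the data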;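 also: cells exposed to compound overnight for roughly 16 to 18 hours; plate controls were DMSO wells with cells for no effect and medium without cells for full effect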
Wnt3a counter: counter-screen for Gli-SUFU antagonists: Wnt3a reporter inhibition | shares compounds with Gli-Sufu block | inhibition, % at 6.25 µM | 20% of 2,500 active | Wnt-LIGHT cells, Wnt3a-driven luciferase reporter, luminescence | AID 651995;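 active = mean inhibition above about 25%, limit read from the data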
MPTP counter: mitochondrial membrane potential, counter-screen. isolated mitochondria, Rhodamine 123 fluorescence. 78% of 5,000 active. AID 624504. inhibition, % at 10 µM. shares compounds with MPTP inh; in the data active = inhibition above about 22%;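 also: 0% = DMSO vehicle and 100% = positive control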
MPTP abs DR: MPTP inhibition, dose response swelling confirmation; shares compounds with MPTP inh; isolated mitochondria swelling, absorbance; IC50, µM; 58% of 780 active; in the data active = IC50 below about 20 µM
MPTP cs DR: active in counter-screen for permeability transition pore inhibitors | shares compounds with MPTP inh | isolated mitochondria counterscreen, fluorescence read-out | IC50, µM | 49% of 780 active; in the data active = IC50 below about 80 µM
The depositor's hits bear a star. This is a sample that favours compounds with a hit; in the whole collection about 6.6% have one here.

How did CN1CCN(C2=Cc3ccccc3Sc3cc(F)c(Cl)cc32)CC1 do in these assays?
Beta cell apopt: 5; MPTP inh: 32; GRIN3A LBD mod: 4; CSC inhib: 40; Gli-Sufu block: 54; Mdm2-MdmX inh: 37; Gli antag conf: 23; SufuKO cytotox: 0; Wnt3a counter: -34

What do the screens show for `CCOC(=O)C1=C(C)OC(N)=C(C#N)C1c1cc2ccccc2nc1N1CCCCC1` (stereo not drawn)?
Beta cell apopt: -9; GRIN3A LBD mod: -5; CSC inhib: -1; Gli-Sufu block: 50; Mdm2-MdmX inh: 24; Gli antag conf: 35; SufuKO cytotox: 16; Wnt3a counter: -14

Results for NC(=O)c1c(-c2ccc(Cl)cc2Cl)csc1NC(=O)Cc1ccccc1 ?
Beta cell apopt: 96*; MPTP inh: 103*; GRIN3A LBD mod: -1; CSC inhib: 5; Gli-Sufu block: 56*; Gli antag conf: 62*; SufuKO cytotox: 21; Wnt3a counter: 6; MPTP counter: 90*

What do the screens show for `COc1ccccc1NC(=O)COc1ccc2c(c1)OCO2`?
Beta cell apopt: 0; MPTP inh: 0; GRIN3A LBD mod: -24; CSC inhib: -5; Gli-Sufu block: 59*; Mdm2-MdmX inh: 13; Gli antag conf: 15; SufuKO cytotox: 11; Wnt3a counter: -65

Results for CCN(CC)S(=O)(=O)c1ccc(Oc2ccc(S(=O)(=O)N(CC)CC)cc2)cc1 ?
Beta cell apopt: 113*; MPTP inh: 97*; GRIN3A LBD mod: 0; CSC inhib: 0; Gli-Sufu block: 80*; Mdm2-MdmX inh: 27; Gli antag conf: 85*; SufuKO cytotox: 45*; Wnt3a counter: 29*; MPTP counter: 89*

Results for CN(C(=O)COC(=O)c1cccc(S(=O)(=O)N2CCOCC2)c1)C1CCS(=O)(=O)C1 (stereo not drawn) ?
Beta cell apopt: 3; MPTP inh: -2; GRIN3A LBD mod: 1; CSC inhib: -13; Gli-Sufu block: -7; Mdm2-MdmX inh: -16

Results for Cn1cc(CN2CCN(c3ccccc3)CC2)c2ccccc21 ?
Beta cell apopt: -4; MPTP inh: 61*; GRIN3A LBD mod: 2; CSC inhib: 13; Gli-Sufu block: 7; Mdm2-MdmX inh: 7; MPTP counter: -10; MPTP abs DR: inactive; MPTP cs DR: >80

What do the screens show for `O=C(Nc1cccc([N+](=O)[O-])c1)ONC1=NCCCCC1`?
Beta cell apopt: -9; MPTP inh: 68*; GRIN3A LBD mod: 0; CSC inhib: -6; Gli-Sufu block: -9; Mdm2-MdmX inh: -7; MPTP counter: 77*

What do the screens show for `Cc1csc2ncnc(NC3CCN(Cc4ccccc4)CC3)c12`?
Beta cell apopt: 107*; MPTP inh: 92*; GRIN3A LBD mod: -1; CSC inhib: -4; Gli-Sufu block: 69*; Mdm2-MdmX inh: 11; Gli antag conf: 75*; SufuKO cytotox: 22; Wnt3a counter: 44*; MPTP counter: 87*

What do the screens show for `CCCCOc1ncnc2c1[nH]c1ccc(F)cc12`?
Beta cell apopt: 110*; MPTP inh: 95*; GRIN3A LBD mod: 0; CSC inhib: inconclusive; Gli-Sufu block: 58*; Mdm2-MdmX inh: 9; Gli antag conf: 56*; SufuKO cytotox: 29*; Wnt3a counter: 12; MPTP counter: 84*

How did CC(=O)N1CCN(C(=O)c2ccc(S(=O)(=O)Nc3cccc(C(F)(F)F)c3)cc2)CC1 do in these assays?
Beta cell apopt: 2; MPTP inh: -2; CSC inhib: -2; Gli-Sufu block: -7; Mdm2-MdmX inh: -5

Results for CCOC(=O)c1c(NC(=O)COC(=O)c2cccc([N+](=O)[O-])c2)sc(C(=O)N(C)C)c1C ?
MPTP inh: -1

Results for COc1ccc(NC(=O)c2ccc(C(=O)Nc3ccc(OC)cc3OC)cc2)c(OC)c1 ?
Beta cell apopt: -2; MPTP inh: 0; GRIN3A LBD mod: 0; CSC inhib: 3; Gli-Sufu block: 3; Mdm2-MdmX inh: -3

What do the screens show for `CN(CC(=O)N(C)CC(=O)Nc1c(Cl)cccc1Cl)Cc1ccccc1F`?
Beta cell apopt: -1; MPTP inh: -4; GRIN3A LBD mod: 4; CSC inhib: 7; Gli-Sufu block: 7; Mdm2-MdmX inh: -15

What do the screens show for `O=C1OCC2=C1C(c1ccc(F)cc1)c1cc3c(cc1N2)OCO3` (stereo not drawn)?
MPTP inh: 0; GRIN3A LBD mod: -2; Gli-Sufu block: 56*; Gli antag conf: 58*; SufuKO cytotox: 62*; Wnt3a counter: 25

What do the screens show for `COc1cccc(NC(=O)COC(=O)CCCC2=NS(=O)(=O)c3ccccc3N2)c1`?
Beta cell apopt: -1; MPTP inh: -1; GRIN3A LBD mod: 1; CSC inhib: -11; Gli-Sufu block: -8; Mdm2-MdmX inh: 11

How did CCOC(=O)N1CCN(c2ncnc3c2[nH]c2ccc(F)cc23)CC1 do in these assays?
Beta cell apopt: 76*; MPTP inh: 98*; GRIN3A LBD mod: 0; CSC inhib: 3; Gli-Sufu block: 76*; Mdm2-MdmX inh: 5; Gli antag conf: 75*; SufuKO cytotox: 27*; Wnt3a counter: -6; MPTP counter: 84*

How did Cc1cccc(C)c1OC(=O)c1ccccc1 do in these assays?
MPTP inh: -1; GRIN3A LBD mod: -5; Gli-Sufu block: 4

What do the screens show for `COc1ccccc1NC(=O)N1CCCC1C(=O)NCC1CCCO1` (stereo not drawn)?
Beta cell apopt: 1; MPTP inh: -1; GRIN3A LBD mod: -1; CSC inhib: 4; Gli-Sufu block: 50; Mdm2-MdmX inh: 3; Gli antag conf: 25; SufuKO cytotox: 9; Wnt3a counter: -7

Results for Cc1oc2cc3oc(=O)c(CCC(=O)N[C@H](C(=O)O)C(C)C)c(C)c3cc2c1C ?
Beta cell apopt: -4; MPTP inh: -1; GRIN3A LBD mod: 0; CSC inhib: 1; Mdm2-MdmX inh: -21
